These results are taken from the supplement of paper PMC5734697.

This assay relates to Caenorhabditis elegans. Description: growth (movement index) relative to DMSO control, secondary screen (log2 fold change); higher = more growth (less anthelmintic activity). The note with it: 10 µM, 5 days, 20 °C, stage: L1 start. The protocol: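 C. elegans growth assay: synchronised L1 larvae (~20 per well) in S-complete medium with HB101 E. coli were grown in 96-well plates with Pathogen Box compound at 10 µM (1% DMSO) for 5 days at 20 °C. Motility/growth was quantified by whole-plate movie imaging (INVAPP/Paragon movement index). The score is the log2 fold change of the median movement of 5 replicate wells (on different plates) relative to DMSO-only wells. The secondary screen retested the top 20 hits with the same library material (n = 5, 10 µM).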
On to `CCc1nn(C)c(C(=O)NCc2ccc(Oc3ccc(C)cc3)cc2)c1Cl`, for which the “growth (log2)” value was -10.6.
Under `CC1(C)OB(O)c2ccc(C3=NOC(c4cc(Cl)c(F)c(Cl)c4)(C(F)(F)F)C3)cc21` (configuration not stated) stands -0.316.
